According to PubChem BioAssay AID1159580 (chemical genetic matrix, 2015):
Among all 5,500 compounds or so, about 2,000 (36%) were called active. Roughly 18% stayed inconclusive and do not appear here. Rule as the data show it: active = normalized growth mostly below about 0.91 (no sharp cut-off); inconclusive = no clear call, values can overlap the other calls; inactive = mostly above about 0.92. Some of the results follow.

Assay: chemical genetic growth profiling, strain panel (AID 1159580);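 also: tested at 20 µM; growth read once vehicle control cultures reached saturation at 30 °C; 1 = growth at the plate median or of vehicle wells; lower values mean less growth of the strain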
Conditions: growth OD

Measured: normalized growth

C[C@H](COc1ccccc1)N[C@H](C)[C@H](O)c1ccc(O)cc1
inactive: S. cerevisiae deletion strains, locus YJR043C, strain POL32, active compounds read low 1.04 | S. cerevisiae deletion strains, locus YJR066W, strain TOR1, active compounds read low 0.946 | S. cerevisiae deletion strains, locus YKL009W, strain mrt4, active compounds read low 0.99 | S. cerevisiae deletion strains, locus YKL068W, active compounds read low 0.989 | S. cerevisiae deletion strains, locus YKL085W, strain MDH1 (second series), active compounds read low 0.977 | S. cerevisiae deletion strains, locus YKL085W, strain MDH1, active compounds read low 0.977 | S. cerevisiae deletion strains, locus YKL160W, strain elf1, active compounds read low 0.983 | S. cerevisiae deletion strains, locus YKL190W, strain CNB1, active compounds read low 1 | S. cerevisiae deletion strains, locus YKR001C, strain vps1, active compounds read low 1.01 | S. cerevisiae deletion strains, locus YKR026C, strain gcn3, active compounds read low 0.993 | S. cerevisiae deletion strains, locus YKR091W, strain srl3, active compounds read low 0.995 | S. cerevisiae deletion strains, locus YLL001W, strain dnm1, active compounds read low 0.966 | S. cerevisiae deletion strains, locus YLL026W, active compounds read low 1.01 | S. cerevisiae deletion strains, locus YLL041C, strain sdh2, active compounds read low 0.993 | S. cerevisiae deletion strains, locus YLR027C, strain aat2, active compounds read low 1.01 | S. cerevisiae deletion strains, locus YLR039C, strain RIC1, active compounds read low 0.898 | S. cerevisiae deletion strains, locus YLR058C, strain SHM2, active compounds read low 0.987 | S. cerevisiae deletion strains, locus YLR102C, strain apc9, active compounds read low 0.99 | S. cerevisiae deletion strains, locus YLR113W, strain HOG1, active compounds read low 0.962 | S. cerevisiae deletion strains, locus YLR221C, strain rsa3, active compounds read low 0.974 | S. cerevisiae deletion strains, locus YLR258W, strain gsy2, active compounds read low 0.997 | S. cerevisiae deletion strains, locus YLR262C, strain YPT6 (second series), active compounds read low 0.929 | S. cerevisiae deletion strains, locus YLR262C, strain YPT6, active compounds read low 1.04 | S. cerevisiae deletion strains, locus YLR268W, strain sec22, active compounds read low 0.999 | S. cerevisiae deletion strains, locus YLR320W, strain mms22, active compounds read low 0.97 | S. cerevisiae deletion strains, locus YLR330W, strain CHS5, active compounds read low 0.988 | S. cerevisiae deletion strains, locus YLR342W, strain FKS1 (second series), active compounds read low 1.01 | S. cerevisiae deletion strains, locus YLR342W, strain FKS1, active compounds read low 0.997 | S. cerevisiae deletion strains, locus YLR357W, strain rsc2, active compounds read low 0.95 | S. cerevisiae deletion strains, locus YLR370C, strain arc18, active compounds read low 0.994 | S. cerevisiae deletion strains, locus YLR371W, strain rom2, active compounds read low 0.98 | S. cerevisiae deletion strains, locus YLR384C, strain iki3, active compounds read low 1 | S. cerevisiae deletion strains, locus YLR418C, strain cdc73, active compounds read low 1.01 | S. cerevisiae deletion strains, locus YML016C, strain PPZ1, active compounds read low 0.986 | S. cerevisiae deletion strains, locus YML032C, strain rad52, active compounds read low 0.999 | S. cerevisiae deletion strains, locus YML120C, strain ndi1, active compounds read low 0.985 | S. cerevisiae deletion strains, locus YML124C, strain tub3, active compounds read low 0.983 | S. cerevisiae deletion strains, locus YMR058W, strain fet3, active compounds read low 0.988 | S. cerevisiae deletion strains, locus YMR078C, strain ctf18, active compounds read low 0.985 | S. cerevisiae deletion strains, locus YMR125W, strain sto1, active compounds read low 0.984 | S. cerevisiae deletion strains, locus YMR129W, active compounds read low 0.99 | S. cerevisiae deletion strains, locus YMR205C, strain PFK2, active compounds read low 0.974 | S. cerevisiae deletion strains, locus YMR223W, strain ubp8, active compounds read low 0.96 | S. cerevisiae deletion strains, locus YMR231W, strain pep5, active compounds read low 1 | S. cerevisiae deletion strains, locus YMR307W, strain GAS1, active compounds read low 1.05 | S. cerevisiae deletion strains, locus YNL067W, strain RPL9B, active compounds read low 1 | S. cerevisiae deletion strains, locus YNL071W, strain lat1, active compounds read low 1.01 | S. cerevisiae deletion strains, locus YNL128W, strain TEP1, active compounds read low 0.979 | S. cerevisiae deletion strains, locus YNL183C, strain NPR1, active compounds read low 0.95 | S. cerevisiae deletion strains, locus YNL209W, strain ssb2, active compounds read low 0.994 | S. cerevisiae deletion strains, locus YNL233W, strain BNI4, active compounds read low 0.979 | S. cerevisiae deletion strains, locus YNL248C, strain rpa49, active compounds read low 0.985 | S. cerevisiae deletion strains, locus YNL250W, strain rad50, active compounds read low 0.977 | S. cerevisiae deletion strains, locus YNL271C, strain bni1, active compounds read low 0.993 | S. cerevisiae deletion strains, locus YNL298W, strain CLA4, active compounds read low 0.989 | S. cerevisiae deletion strains, locus YNL307C, strain MCK1, active compounds read low 0.988 | S. cerevisiae deletion strains, locus YNL322C, strain KRE1 (second series), active compounds read low 0.998 | S. cerevisiae deletion strains, locus YNR049C, strain mso1, active compounds read low 0.991 | S. cerevisiae deletion strains, locus YNR052C, strain pop2, active compounds read low 0.987 | S. cerevisiae deletion strains, locus YOL012C, strain htz1 1.14 | S. cerevisiae deletion strains, locus YOL147C, strain pex11, active compounds read low 0.99 | S. cerevisiae deletion strains, locus YOR001W, strain rrp6, active compounds read low 1.01 | S. cerevisiae deletion strains, locus YOR061W, strain CKA2, active compounds read low 0.994 | S. cerevisiae deletion strains, locus YOR069W, strain VPS5, active compounds read low 0.98 | S. cerevisiae deletion strains, locus YOR070C, strain gyp1, active compounds read low 0.993 | S. cerevisiae deletion strains, locus YOR080W, strain dia2, active compounds read low 1 | S. cerevisiae deletion strains, locus YOR083W, strain WHI5, active compounds read low 0.987 | S. cerevisiae deletion strains, locus YOR106W, strain vam3, active compounds read low 0.979 | S. cerevisiae deletion strains, locus YOR136W, strain idh2, active compounds read low 0.999 | S. cerevisiae deletion strains, locus YOR144C, strain elg1, active compounds read low 0.999 | S. cerevisiae deletion strains, locus YOR184W, strain ser1, active compounds read low 1 | S. cerevisiae deletion strains, locus YOR231W, strain MKK1, active compounds read low 0.948 | S. cerevisiae deletion strains, locus YOR265W, strain rbl2, active compounds read low 1.01 | S. cerevisiae deletion strains, locus YOR270C, strain vph1, active compounds read low 0.978 | S. cerevisiae deletion strains, locus YOR290C, strain snf2, active compounds read low 0.938 | S. cerevisiae deletion strains, locus YOR316C, strain cot1, active compounds read low 0.986 | S. cerevisiae deletion strains, locus YPL051W, strain arl3, active compounds read low 0.982 | S. cerevisiae deletion strains, locus YPL055C, strain LGE1, active compounds read low 0.965 | S. cerevisiae deletion strains, locus YPL078C, strain atp4, active compounds read low 0.993 | S. cerevisiae deletion strains, locus YPL106C, strain sse1, active compounds read low 0.948 | S. cerevisiae deletion strains, locus YPL240C, strain hsp82, active compounds read low 1.01 | S. cerevisiae deletion strains, locus YPL256C, strain CLN2, active compounds read low 0.926 | S. cerevisiae deletion strains, locus YPR119W, strain clb2, active compounds read low 0.99 | S. cerevisiae deletion strains, locus YPR141C, strain kar3, active compounds read low 0.975 | S. cerevisiae deletion strains, locus YPR163C, strain tif3, active compounds read low 0.989 | S. cerevisiae deletion strains, locus YPR167C, strain met16, active compounds read low 0.993 | S. cerevisiae deletion strains, strain wtn01, active compounds read low 0.986 | S. cerevisiae strains, strain wild type, active compounds read low 0.993
